# Experimental data as given in PubChem BioAssay AID1894 (NMMLSC, 2009).
# Among all 5,900 compounds or so, about 100 (1.7%) were called active. Only a selection was taken, and actives are over-represented in it overall. Values without a mark were called inactive.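 The calls were made as follows: active = binding response below 72% of control, or above a set upper limit, though filed actives all read lower; inactive = the rest.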
# Molecular target: Mitogen-activated protein kinase kinase kinase 3 (Homo sapiens) (UniProt Q99759)
# Assay: blockers of MEK5-MEKK3 PB1 association – biochemical, bead multiplex flow cytometry, single concentration, wildtype, confirmation (AID 1894);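 also: 100% = DMSO only wells and 0% = binding blocked by excess unlabeled MEK5; lower values mean stronger disruption of MEK5 binding to MEKK3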
# Details: Alexa488-MEK5 binding to MEKK3, at 10 µM, active compounds read low
# Sequence of Mitogen-activated protein kinase kinase kinase 3 (Homo sapiens) (Q99759 whole entry, looked up): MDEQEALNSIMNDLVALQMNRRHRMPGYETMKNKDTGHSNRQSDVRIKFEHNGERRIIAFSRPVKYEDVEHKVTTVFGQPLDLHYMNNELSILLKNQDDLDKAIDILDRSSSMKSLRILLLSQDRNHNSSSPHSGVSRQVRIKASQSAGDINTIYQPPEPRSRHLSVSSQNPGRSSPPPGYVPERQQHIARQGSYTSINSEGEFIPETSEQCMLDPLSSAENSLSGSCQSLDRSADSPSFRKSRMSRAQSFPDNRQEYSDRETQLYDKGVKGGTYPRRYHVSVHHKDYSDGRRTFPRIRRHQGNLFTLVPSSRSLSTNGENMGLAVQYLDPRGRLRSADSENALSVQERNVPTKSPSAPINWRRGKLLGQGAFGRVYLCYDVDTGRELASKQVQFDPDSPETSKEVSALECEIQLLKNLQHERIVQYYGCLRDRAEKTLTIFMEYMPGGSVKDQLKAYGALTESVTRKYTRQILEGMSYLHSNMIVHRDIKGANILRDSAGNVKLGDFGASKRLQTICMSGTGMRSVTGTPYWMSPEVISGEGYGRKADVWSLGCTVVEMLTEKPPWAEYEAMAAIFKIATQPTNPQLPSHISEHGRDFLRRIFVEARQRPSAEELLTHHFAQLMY
row,Structure (SMILES),binding response (% of control)
1,CN(C)c1ccc(/C=C2\NC(=S)N(Cc3ccccc3)C2=O)cc1,99%
2,COc1ccc(CC(=O)N2N=C(C)CC2(O)C(F)(F)F)cc1 (configuration not stated),98%
3,CCOC(=O)c1cc2c(nc1NC(=S)Nc1ccccc1)CC(C)(CC)OC2 (configuration not stated),102%
4,O=C(Nc1ccn(Cc2ccccc2)n1)c1cccc(F)c1,100%
5,COc1ccc(C2CC(=O)Nc3cc(C)c(C)cc32)c(OC)c1OC (configuration not stated),104%
6,O=C(/C=C/Nc1ccccc1)c1cnc(-c2ccccc2)s1,106%
7,Cc1nn(-c2ccccc2)c(C)c1NC(=O)CCl,97%
8,Cc1[nH]c2ccc(S(N)(=O)=O)cc2c1C,100%
9,O=C(NCCCN1CCN(c2ccc(F)cc2)CC1)Nc1ccc([N+](=O)[O-])cc1,107%
10,O=C(CCCO)N/N=C/c1cc(Br)ccc1O,102%
11,Cn1c(=NC(=O)CSCC(=O)N2CCCCC2)sc2ccccc21,104%
12,O=C(CN1C(=O)c2cccnc2Oc2ccc(Cl)cc21)Nc1ccc(F)cc1,103%
13,Cc1noc(C)c1S(=O)(=O)N(C)Cc1ccccc1,103%
14,COCC(C)NC(=O)COc1nncc2ccccc12 (configuration not stated),95%
15,COc1ccc(C(=O)C[n+]2ccc(C)cc2)cc1,103%
16,CN(C)CCCN(C(=O)COc1ccccc1)c1nc2c(Cl)cccc2s1,108%
17,COc1ccc(CCn2c(NN=C3CCCC3)nc3c2c(=O)[nH]c(=O)n3C)cc1,106%
18,COC(=O)C1=NN(c2ccccc2)C2C(=O)N(c3ccccc3OC)C(=O)C12 (configuration not stated),103%
19,CC(C)(C)c1nnc(NC(=O)C2c3ccccc3Oc3ccccc32)s1,100%
20,COc1cc(Br)c(-c2sc(Nc3ccccc3)n[n+]2-c2ccccc2)cc1OC,102%
21,Cc1cn(COC/C=C/c2ccccc2)c(=O)[nH]c1=O,105%
22,Cc1ccc(NC(=O)COc2ccc(-n3ccnc3)cc2)cc1Cl,108%
23,O=C(O)/C(=C/c1cccnc1)NC(=O)c1ccccc1,104%

row,Structure (SMILES),binding response (% of control)
1,COc1ccc(S(=O)(=O)N2CN(CCc3ccc(OC)c(OC)c3)c3nc4ccccc4nc32)cc1,97%
2,O=C(O)c1cc(Cl)c(Cl)cc1C(=O)Nc1cccc2ncccc12,102%
3,N=c1c2c(-c3ccccc3)c(-c3ccccc3)n(Cc3ccccc3)c2ncn1CCCO,110%
4,Cc1ccc(NC(=S)N(CCCN2CCCC2)Cc2cccn2Cc2ccc(Cl)cc2)cc1,104%
5,CC(C)CC(=O)NC(=S)NCc1ccccc1,99%
6,COc1ccc(SC[C@H](Cc2ccccc2)N2CCN(CCc3ccccc3)CCC2=O)cc1,107%
7,CCOc1cc(C(=O)OCC(=O)Nc2cccc(C)c2)ccc1OCC(=O)N1CCOCC1,106%
8,O=C(NNc1c2ccccc2nc2ccccc12)c1cc2ccccc2cc1O,51% (active)
9,COc1ccc(S(=O)(=O)Nc2ccc3oc(C)c(C(C)=O)c3c2)cc1,100%
10,O=C(O)/C=C\C(=O)Nc1ccc(OCc2ccccc2)cc1,98%
11,CC(C)(C)NC(=O)c1cccc(NC(=O)Cc2ccc(Br)cc2)c1,101%
12,Cc1cnc(NC(=O)Cn2cnc3c2c(=O)n(C)c(=O)n3C)s1,97%
13,CCOC(=O)c1c(Cc2ccc(Cl)cc2)c[nH]c1C,107%
14,O=c1[nH]c(=S)[nH]c2[nH]c(=S)[nH]c12,100%
15,CN1CCN(/N=C/c2ccc(C#N)cc2)CC1,86%
16,O=C1NCC(=O)N(Cc2ccccc2)/C1=C/c1ccccc1,91%
17,Cc1cc(Cl)ccc1OCc1nc(-c2ccncc2)no1,79%
18,CCN(CC)CCOCCOc1ccc(Cl)c2ccccc12,107%
19,Cc1ccc(C)c(CN2CCC(CNC(=O)Nc3ccc(C)c(F)c3)CC2)c1,107%
20,O=C(NCCN1CCOCC1)[C@H](Cc1ccccc1)N1C(=O)c2ccccc2C1=O,100%
21,C[N+](C)(C)CCNC(=O)c1c(O)c2c([nH]c1=O)CCCC2,99%
22,COc1cccc(NC(=S)NCCCN2CCOCC2)c1,106%
23,O=C(c1ccco1)N1CCN(c2cccc(Cl)c2)CC1,100%

row,Structure (SMILES),binding response (% of control)
1,Cc1cc2cc(CNC(=O)c3cccs3)ccc2[nH]1,77%
2,CCOC(=O)c1cc2occc2n1CC(=O)N1CCN(C(=O)c2ccco2)CC1,95%
3,c1ccc2c(c1)C(=NC1CCCCC1)NC2=NC1CCCCC1,104%
4,O=C(NC1CCN(Cc2ccccc2)CC1)c1cc(Br)c(Br)[nH]1,110%
5,O=C(NCCCN1CCCCCC1)c1ccc(N2CCCC2=O)cc1,110%
6,O=C(c1cnn(-c2ccc(Cl)cc2)c1)c1ccccc1O,110%
7,COc1cc(CC(=O)N/N=C/c2ccccc2)c([N+](=O)[O-])cc1OC,104%
8,COc1cc(-c2nnc(Cn3cc(C(F)(F)F)ccc3=O)o2)cc(OC)c1OC,102%
9,CCOC(=O)c1c(-c2ccccc2)csc1NC(=S)NC(=O)c1ccccc1,102%
10,CCOC(=O)C(NS(=O)(=O)c1ccc(C)cc1)(C(F)(F)F)P(=O)(OCC(C)C)OCC(C)C (configuration not stated),94%
11,COc1cc(NC(=S)NCc2ccco2)c(OC)cc1Cl,104%
12,COc1ccccc1N1CCN(CCCCOc2ccc(F)cc2)CC1,103%
13,CCOc1ccc(S(=O)(=O)N(CC(=O)O)c2ccccc2)cc1,106%
14,CCC(=C/c1sc2ccc3ccccc3c2[n+]1C)/C=C1\Sc2ccc3ccccc3c2N1C,29% (active)
15,C=CCN1C=C2C(=O)C(C)(OC(=O)CCc3ccccc3)C(=O)C=C2C=C1c1ccc(C#N)cc1 (configuration not stated),103%
16,CCCCOC(=O)c1ccc(N2C(=O)CC(N3CCN(C/C=C/c4ccccc4)CC3)C2=O)cc1 (configuration not stated),104%
17,CN(CC(=O)Nc1cccc(F)c1)CC(=O)Nc1cccc([N+](=O)[O-])c1,103%
18,O=C(CC1SCCNC1=O)Nc1ccc(Cl)c(Cl)c1 (configuration not stated),106%
19,CN(c1ccccc1)c1ccc(/C=c2\s/c(=C(/C#N)C(=O)C(C)(C)C)n(Cc3ccco3)c2=O)cc1,69% (active)
20,CC(C)C(=O)N1c2ccccc2NC2=C(C(=O)CCC2)C1c1ccc(N(C)C)cc1 (configuration not stated),106%
21,COc1ccc(C(=O)NCC(=O)N/N=C/c2ccc([N+](=O)[O-])o2)cc1OC,93%
22,COc1ccccc1OCCNCC(O)COc1cccc2[nH]c3ccccc3c12 (configuration not stated),100%
23,Cc1ccc(S(=O)(=O)/N=S(\C)C(C)C)cc1 (configuration not stated),101%

row,Structure (SMILES),binding response (% of control)
1,CCc1nnc(NC(=O)c2sc3nc(C)cc(COC)c3c2N)s1,105%
2,CCn1c(NC(=O)c2ccccc2)c(-c2cccs2)c(=O)c2ccccc21,101%
3,CCN1CCN(c2ccc(S(=O)(=O)N3CCCCC3)cc2NC(=O)Cc2c(Cl)cccc2Cl)CC1,104%
4,COc1ccccc1NC(=S)N1CCN(c2ccc(F)cc2)CC1,102%
5,CN1C(=O)/C(=C\c2ccc(-c3ccccc3)o2)SC1=S,70% (active)
6,CNC(=O)/C(=C\C=C\c1ccccc1)NC(=O)c1ccc([N+](=O)[O-])cc1,107%
7,C=C(C)C1CC=C(C)/C(=N\NC(=O)CNc2ccccc2OC)C1 (configuration not stated),109%
8,CCO[C@H]1OC(C(=O)N2CCOCC2)=C[C@@H](c2ccc3c(c2)OCO3)[C@@H]1CCCO,104%
9,O=C(NCCC1=CCCCC1)c1ccc(Cl)c([N+](=O)[O-])c1,106%
10,COc1ccc(-c2[nH]ncc2CN(C)Cc2c(C)n[nH]c2C)c(OC)c1,109%
11,O=C(NCC1CCCCC1)c1cc(S(=O)(=O)N2CCCCC2)ccc1N1CCOCC1,91%
12,N=C1/C(=C/c2cccn2-c2cccc([N+](=O)[O-])c2)C(=O)N=C2SC=CN12,100%
13,CCN(CC)CCCNC(=O)c1ccc2c(=O)n(Cc3ccc4c(c3)OCO4)c(=S)[nH]c2c1,101%
14,Cn1c(C(=O)NCCCN2CCCCC2)cc2sccc21,109%
15,O=c1c(/C=N/O)coc2ccc(Cl)cc12,101%
16,O=C(O)c1cccnc1NC1CCCC1,108%
17,CCOc1ccc(S(=O)(=O)NCCCn2ccnc2)cc1NC(C)=O,97%
18,O=C(O)CCCC(=O)Nc1ccc(Oc2cccc(C(F)(F)F)c2)nc1,105%
19,O=c1c2ccccc2c(-c2ccccc2)nn1Cc1ccccc1,97%
20,Cc1cc(C(=O)OCC(=O)N2c3ccccc3NC(=O)C2(C)C)c(C)n1-c1ccccc1,106%
21,COc1cccc(/C(C)=N/Nc2ncc(Cl)cc2Cl)c1,108%
22,O=C(Cc1cccc2ccccc12)Nc1ccc2oc(-c3ccccc3)nc2c1,102%
23,CCCCn1c(SCC(=O)NCCc2ccc(OC)c(OC)c2)nc2c1c(=O)n(C)c(=O)n2C,100%
